Results reported in PubChem BioAssay AID1159580 (chemical genetic matrix, 2015).
“And” between values parts separate entries of the source, which are not always exact repeats. Equal entries are not always repeated. Screen size: about 5,500 compounds; about 2,000 (36%) were called active. Inconclusive results (about 18%) are left out. No stated cut-off is given here; in the data, active means normalized growth mostly below about 0.91 (no sharp cut-off); inconclusive means no clear call, values can overlap the other calls; inactive means mostly above about 0.92. Some of the results follow.

Assay: chemical genetic growth profiling, strain panel (AID 1159580);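 further: tested at 20 µM; growth read once vehicle control cultures reached saturation at 30 °C; 1 = growth at the plate median or of vehicle wells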
Details: S. cerevisiae deletion strains, growth OD

Measured: normalized growth

CC(CN1c2ccccc2Sc2ccccc21)N(C)C (configuration not stated)
inactive: locus YAL030W, strain snc1, stronger effect = lower value 0.973 | locus YAL040C, strain CLN3, stronger effect = lower value 0.985 | locus YBL061C, strain skt5, stronger effect = lower value 0.924 | locus YBR009C, strain hhf1, stronger effect = lower value 0.954 | locus YBR021W, strain FUR4, stronger effect = lower value 0.938 | locus YBR023C, strain chs3, stronger effect = lower value 0.927 | locus YBR171W, strain sec66, stronger effect = lower value 0.988 | locus YBR229C, strain ROT2, stronger effect = lower value 0.95 | locus YBR231C, strain swc5, stronger effect = lower value 0.95 | locus YBR279W, strain paf1, stronger effect = lower value 0.966 | locus YCL011C, strain gbp2, stronger effect = lower value 0.981 | locus YCL016C, strain dcc1, stronger effect = lower value 0.975 | locus YCL061C, strain MRC1 (second series), stronger effect = lower value 0.998 | locus YCL069W, strain vba3, stronger effect = lower value 0.938 | locus YCR088W, strain abp1, stronger effect = lower value 0.988 | locus YDL005C, strain med2, stronger effect = lower value 1 | locus YDL035C, strain GPR1, stronger effect = lower value 0.966 | locus YDL040C, strain nat1, stronger effect = lower value 0.982 | locus YDL074C, strain BRE1, stronger effect = lower value 0.906 | locus YDL101C, strain DUN1, stronger effect = lower value 0.944 | locus YDL134C, strain PPH21, stronger effect = lower value 0.979 | locus YDL185W, strain tfp1, stronger effect = lower value 0.978 | locus YDL192W, strain arf1, stronger effect = lower value 0.982 | locus YDR001C, strain nth1, stronger effect = lower value 0.983 | locus YDR069C, strain doa4, stronger effect = lower value 0.946 | locus YDR150W, strain NUM1, stronger effect = lower value 0.99 | locus YDR159W, strain sac3, stronger effect = lower value 0.968 | locus YDR162C, strain NBP2, stronger effect = lower value 0.982 | locus YDR195W, strain ref2 1.14 | locus YDR297W, strain sur2, stronger effect = lower value 0.937 | locus YDR318W, strain mcm21, stronger effect = lower value 0.95 | locus YDR334W, strain swr1, stronger effect = lower value 0.985 | locus YDR335W, strain msn5, stronger effect = lower value 0.94 | locus YDR363W, strain ESC2, stronger effect = lower value 0.993 | locus YDR388W, stronger effect = lower value 0.977 | locus YDR392W, strain spt3, stronger effect = lower value 1.07 | locus YDR502C, strain sam2, stronger effect = lower value 0.948 | locus YEL003W, strain gim4, stronger effect = lower value 0.926 | locus YEL037C, strain rad23, stronger effect = lower value 0.972 | locus YEL061C, strain CIN8 (second series), stronger effect = lower value 0.975 | locus YEL061C, strain CIN8, stronger effect = lower value 0.977 | locus YER002W, strain NOP16, stronger effect = lower value 0.978 | locus YER016W, strain bim1, stronger effect = lower value 0.988 | locus YER110C, stronger effect = lower value 0.971 | locus YER111C, strain swi4, stronger effect = lower value 0.98 | locus YER155C, strain BEM2, stronger effect = lower value 0.987 | locus YER167W, strain BCK2, stronger effect = lower value 0.986 | locus YGL078C, strain dbp3, stronger effect = lower value 0.972 | locus YGL086W, strain mad1, stronger effect = lower value 0.936 | locus YGL167C, strain pmr1, stronger effect = lower value 0.987 | locus YGL173C, strain kem1, stronger effect = lower value 0.926 | locus YGL227W, strain vid30, stronger effect = lower value 0.974 | locus YGL248W, strain PDE1, stronger effect = lower value 0.945 | locus YGL253W, strain hxk2, stronger effect = lower value 0.963 | locus YGR135W, strain pre9, stronger effect = lower value 1 | locus YGR229C, strain SMI1, stronger effect = lower value 0.954 and 0.981 | locus YGR252W, strain gcn5, stronger effect = lower value 0.815 | locus YHR013C, strain ard1, stronger effect = lower value 1.01 | locus YHR027C, strain rpn1, stronger effect = lower value 0.927 | locus YHR030C, strain SLT2, stronger effect = lower value 0.99 and 1.04 | locus YHR079C, strain IRE1 (second series), stronger effect = lower value 0.957 | locus YHR079C, strain IRE1, stronger effect = lower value 1.07 | locus YHR094C, strain hxt1, stronger effect = lower value 0.974 | locus YHR129C, strain ARP1, stronger effect = lower value 0.985 | locus YHR142W, strain chs7, stronger effect = lower value 0.879 | locus YHR200W, strain rpn10, stronger effect = lower value 0.966 | locus YIL066C, strain RNR3, stronger effect = lower value 0.917 | locus YIL073C, strain SPO22, stronger effect = lower value 0.968 | locus YIL125W, strain kgd1, stronger effect = lower value 0.963 | locus YIR030C, strain dcg1, stronger effect = lower value 0.98 | locus YJL092W, strain hpr5, stronger effect = lower value 0.949 | locus YJL095W, strain BCK1 (second series), stronger effect = lower value 0.96 | locus YJL095W, strain BCK1, stronger effect = lower value 0.906 and 1.01 | locus YJL115W, strain asf1, stronger effect = lower value 0.974 | locus YJL129C, strain trk1, stronger effect = lower value 1.02 | locus YJL134W, strain LCB3, stronger effect = lower value 0.984 | locus YJL154C, strain vps35, stronger effect = lower value 0.973 | locus YJL164C, strain tpk1, stronger effect = lower value 0.964 | locus YJL168C, strain set2, stronger effect = lower value 0.983 | locus YJL187C, strain SWE1 (second series), stronger effect = lower value 0.894 | locus YJR043C, strain POL32, stronger effect = lower value 0.968 | locus YJR066W, strain TOR1, stronger effect = lower value 0.972 | locus YJR075W, strain HOC1, stronger effect = lower value 0.981 and 1.01
active: locus YAL021C, strain ccr4, stronger effect = lower value 0.902 | locus YAL026C, strain drs2, stronger effect = lower value 0.721 | locus YDR101C, strain arx1, stronger effect = lower value 0.914 | locus YDR137W, strain rgp1, stronger effect = lower value 1.25 [resistant] | locus YER015W, strain faa2, stronger effect = lower value 0.901 | locus YER155C, strain BEM2 (second series), stronger effect = lower value 0.816 | locus YFR010W, strain ubp6, stronger effect = lower value 0.88 | locus YGL240W, strain doc1, stronger effect = lower value 0.864 | locus YJL166W, strain qcr8, stronger effect = lower value 0.896
